Molecules are shown by their SMILES. Calls of active or inactive are those of the source. The calls were made as follows: active = hit-call score of the fitted dose curve at least 0.9, where 1 is the maximum; inactive = score below 0.9.

Read-out in this assay: Forkhead box O1 (FOXO1), FOXO1 (gene 2308)
The assay is described as follows: LTEA_HepaRG_FOXO1: Life Technologies and Expression Analysis (LTEA) Assay for Forkhead box O1 (FOXO1) using HepaRG (AID 2283456). To be noted: mRNA level, 48 h; actives raise or lower the signal. How it is done:
LTEA_HepaRG is a cell based, multiplexed-readout assay that uses HepaRG, a human liver cell line, with measurements taken at 48 hours after chemical dosing on a 96-well plate.LTEA_HepaRG_FOXO1 is one of 102 assay component(s) measured in the LTEA HepaRG cell culture assay. It is a marker of Cell proliferation, survival, death.Data from the assay component LTEA_HepaRG_FOXO1 was analyzed into 1 endpoint. This assay endpoint, LTEA_HepaRG_FOXO1, was analyzed with bidirectional fitting relative to DMSO as the negative control and baseline of activity. Using a type of inducible reporter, measures of mRNA induction for gain or loss-of-signal activity can be used to understand regulation of transcription factor activity. To generalize the intended target to other relatable targets, this assay endpoint is annotated to the dna binding intended target family, where the subfamily is forkhead box protein.
A total of 1060 chemcials from the ToxCast library were tested in eight-point concentration-response experiments. Cell culture and cytotoxicity assays were conducted at Thermo Fisher Scientific's Custom Services facility (Madison, WI). A single lot of human HepaRG cells (Thermo Fisher Scientific, Frederick, MD) was used for the cell culture experiments. 96-well format collagen type I coated plates of human HepaRG cells were prepared using established methods. Briefly, cryopreserved HepaRG cells were thawed, plated at a density of approximately 100,000 cells/well in HepaRG Thaw, Plate, and General Purpose media (HPRG770, Thermo Fisher Scientific), and incubated for 48 hours. 0.5% DMSO was selected as vehicle control to balance the requisite need of DMSO in HepaRG cultures to maintain differentiation (for example, baseline metabolism, proportions of hepatocytes vs. cholangiocytes), while enabling further hepatic receptor pathway activation (for example, PXR and CAR) in response to chemical exposure. 48 hours after plating, the culture medium was replaced with HepaRG Serum-Free Incudtion Media. Cells were exposed to each test chemical in duplicate and maintained in CO2 incubators for another 48 hours. Chemical plates were thawed to room temperature and 200x concentrations of treatment groups were prepared. 8-point conentration-reponse curves were made with the highest exposure at 100 uM, followed by half-log dilutions, all in 0.5% DMSO. Each test plate contained variouse controls, induction positive controls (1mM phenobarbital), cytotoxicity positive controls ([…] aflatoxin B1), vehicle controls (0.5% DMSO), and total lysis controls (0.5% DMSO). Cell morphology images were taken using an Essen IncuCyte FLR automated microscope, with six 96-well plates imaged in about 24 minutes. Images were captured and exported and JPEG files. Spent culture media was transfered to black-well plates for the LDH assay, and remaining media was sorted at -80 C for later use. Cells were treated with RLT buffer and frozen until shipped for gene expression analysis. Total RNA was isolated from the cell suspension in 75 uL of Buffer RLT (Qiagen, Germantown, MD 20874) by Quintiles/Expression Analysis (Durham, NC) using a custom isolation procedure. Total RNA from each plate well was transferred to a preamplification plate. Fluidigm's 96.96 Dynamic ArrayTM (Fluidigm, Amsterdam, the Netherlands) technology was used for gene expression analyses by quantitative reverse transcription polymerase chain reaction (qRT-PCR, performed by Quintiles/Expression Analysis, Durham, NC)89. Standard TaqManTM Assays (Applied Biosystems/ThermoFisher Scientific, Foster City, CA) were used to assess the expression of 93 genes selected based on their selectivity and sensitivity to important hepatic receptors known to be modulated by environmental chemicals; importance in human hepatocyte functionality; and hepatotoxicity. […]
Take `CCSC(=O)N(CC)C1CCCCC1`: the result was inactive.

On to `CCCCCCCCCc1ccc(O)cc1`, for which the compound was classed as inactive.

In the case of `Cc1cc2c3c(c1)C(c1ccccc1)=N[C@@H](NC(=O)c1ccncc1)C(=O)N3CC2`, the compound was called inactive.

As to `c1ccc(-c2ccccc2)cc1`, the outcome was inactive.

Regarding `Cc1cccc([N+](=O)[O-])c1`, the call was inactive.

Regarding `CCCN(CCC)N=O`, the outcome was inactive.

For `CC(C)(c1ccccc1)c1ccc(O)cc1`, the outcome was inactive.

For the compound `CO/C=C(/C(=O)OC)c1ccccc1COc1cccc(C(F)(F)F)n1`, the AC50 – broadly, the concentration at which the activity in the assay is half-maximal – is 7.38 µM (active).

Regarding `O=S(=O)(O)C(F)(F)C(F)(F)C(F)(F)C(F)(F)C(F)(F)C(F)(F)F`, the outcome was inactive.

With `Oc1ccc(Cl)cc1Cl`, the result was inactive.

As for `Cc1cccc(C)c1N`, the call was inactive.

As for `C[C@]12CCC(=O)C=C1CC[C@@H]1[C@@H]2CC[C@]2(C)C(=O)CC[C@@H]12`, the compound was called inactive.

As for `CCC(C)(c1ccc(O)cc1)c1ccc(O)cc1`, the compound was called inactive.

On to `O=NN(c1ccccc1)c1ccccc1`, for which the outcome was inactive.

Take `CC(C)(O)C(=O)Nc1ccc([N+](=O)[O-])c(C(F)(F)F)c1`: the half-maximal activity concentration (AC50) is 0.0468 µM (active).

For the compound `Cc1cc(-c2ccc(N)c(C)c2)ccc1N`, the compound was called inactive.

With `ClC(Cl)=C(c1ccc(Cl)cc1)c1ccc(Cl)cc1`, the result was inactive.

On to `CCOP(=S)(OCC)SCSC(C)(C)C`, for which the call was inactive.

Regarding `Oc1ccc(C(c2ccc(O)cc2)(C(F)(F)F)C(F)(F)F)cc1`, the AC50 was 81 µM (active).

On to `C=CC(N)=O`, for which the call was inactive.

As for `ClC1=C(Cl)[C@]2(Cl)[C@@H]3[C@@H]4C[C@@H]([C@H]5O[C@@H]45)[C@@H]3[C@@]1(Cl)C2(Cl)Cl`, the compound was called inactive.

`CCOC(=O)C(O)(c1ccc(Cl)cc1)c1ccc(Cl)cc1`: the outcome was inactive.

As to `Clc1ccc(Cl)cc1`, the outcome was inactive.

In the case of `Nn1cnnc1`, the result was inactive.

As for `O=C(O)C(F)(F)C(F)(F)C(F)(F)C(F)(F)C(F)(F)C(F)(F)C(F)(F)C(F)(F)C(F)(F)F`, the AC50 was 81.6 µM (active).

Take `CC#Cc1cc(C)nc(Nc2ccccc2)n1`: the outcome was inactive.

In the case of `CCCCCCOC(=O)c1ccccc1C(=O)OCCCCCC`, the compound was classed as inactive.

In the case of `C1CC2OC2CC1C1CO1` (stereo not given), the compound was classed as inactive.

Consider `CN(C)CCO`, for which the call was inactive.

In the case of `ClC1=C(Cl)[C@]2(Cl)[C@@H]3[C@H]4C[C@H]([C@@H]5O[C@H]45)[C@@H]3[C@@]1(Cl)C2(Cl)Cl`, the compound was called inactive.

Take `CCC(=O)O[C@H]1CC[C@H]2[C@@H]3CCC4=CC(=O)CC[C@]4(C)[C@H]3CC[C@]12C`: the result was inactive.

In the case of `CC1=C2C[C@H]3[C@@H](CC=C4C[C@@H](O)CC[C@@]43C)[C@@H]2CC[C@]12O[C@@H]1C[C@H](C)CN[C@H]1[C@H]2C`, the result was inactive.

As for `Clc1ccc(C(c2ccccc2Cl)C(Cl)(Cl)Cl)cc1` (stereo not given), the call was inactive.

For `Cc1cc(O)ccc1Cl`, the result was inactive.

As to `N#Cc1ccc(N(CC(N)=O)CC(F)(F)F)cc1C(F)(F)F`, the compound was called inactive.

For `CCC(C)c1cc([N+](=O)[O-])cc([N+](=O)[O-])c1O` (stereo not given), the AC50 is 3.37 µM (active).

With `CCNc1nc(NC(C)C)nc(SC)n1`, the call was inactive.

With `CC(C)C(=O)OCC(C)(C)C(OC(=O)C(C)C)C(C)C` (stereo not given), the compound was classed as inactive.

Turning to `CCOCCOC(C)=O`, the compound was called inactive.

As for `c1cc2ccc3cccc4ccc(c1)c2c34`, the outcome was inactive.

The values are drawn from PubChem BioAssay (EPA / NIEHS).
